# TTR transcr act: TTR transcription activation, primary screen | SH-SY5Y TTR promoter Gaussia luciferase, luminescence; 100% = recombinant luciferase protein wells | activation, % at 16.7 µM | hit rate 1.3% among 92,000 | AID 1117267;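 active = activation above the mean of all tested compounds plus 3 SD, cut at about 9.5% in these data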;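 also: cells exposed to compounds for one day before reading; 0% = median of all test compound wells on the plate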
# TTR inh HuH7: decreases TTR transcription in HuH7 cells in activator counter-screen; inhibition, % at 16.7 µM; HuH7 TTR promoter-Gaussia luciferase reporter, luminescence; shares compounds with TTR transcr act; hit rate 4% among 1,100; AID 1117279;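 active = average inhibition above the solvent-only control wells' mean plus 3 SD, cut at about 15% in these data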;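 also: 0% = cells with DMSO only and 100% = cells with inhibitor control FD; inhibitors lower well luminescence so higher value means more inhibition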
# TTR up confirm: human TTR transcription activation, confirmation | shares compounds with TTR transcr act | activation, % at 16.7 µM | 1,100 tested, under 10 active | AID 1117280 | SHSY5Y TTR promoter Gaussia luciferase, luminescence; 100% = purified Lucia enzyme wells, no cells;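 active = mean activation above a set limit taken from the earlier primary screen, cut at about 11% in these data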;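 also: 0% = DMSO-treated cells and 100% = recombinant Lucia luciferase without cells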
# Starred values were filed as active, the others as inactive. Shown is part of a subset that was picked to be rich in hits.
SMILES,TTR transcr act,others
CN1CC(=O)N2[C@@H](C[C@]3(c4c[nH]c5ccccc45)c4ccccc4N(S(=O)(=O)c4ccccc4)[C@H]23)C1=O,0,
O=C1C2C(CC3c4ccccc4CCN32)CN1c1ccccc1 (stereo not drawn),1,
C[C@@H]1CN([C@@H](C)CO)C(=O)c2cccc(NS(C)(=O)=O)c2O[C@H]1CN(C)Cc1ccc(C(=O)O)cc1,5,
CCCCc1ccc2nc(NC(=O)c3ccc(Br)o3)sc2c1,-1,
CO[C@H]([C@H](C)/C=C/N(C)C=O)[C@@H](C)C(=O)CC[C@H](C)[C@H](O)[C@H](C)[C@H]1OC(=O)/C=C/C(C)=C/C[C@H](O)C[C@@H]2C=CC[C@@H](C[C@H](OC)C(C)(O)[C@@H](OC)C[C@@H](OC)[C@@H]1C)O2 (stereo partly drawn),6,
CN1CCC(N[C@@H](Cc2ccccc2)C(=O)NCC(c2ccccc2)c2ccccc2)(C(=O)NC2CCCCC2)CC1,-4,
C[C@@H]1CN([C@@H](C)CO)C(=O)c2cccc(NS(C)(=O)=O)c2O[C@H]1CN(C)Cc1ccc(Oc2ccccc2)cc1,19*,TTR inh HuH7=5;TTR up confirm=0
O=S1(=O)CCOC[C@H](Cc2ccccc2)N1Cc1ccc(F)cc1,6,
O=S1(=O)CCOCC(CO)N1Cc1cccc(Br)c1 (stereo not drawn),1,
COCCn1c(SCC(=O)NC(C)c2ccccc2)nc2ccccc21 (stereo not drawn),0,
CCN(C(=O)[C@@H](C)[C@@H](O)c1ccc2ccccc2c1)c1ccccc1,-1,
O=c1cc(O)c2sc(Nc3ccc(Cl)c(F)c3)nc2[nH]1,9.9*,TTR inh HuH7=17*;TTR up confirm=-1
C[C@H]1[C@@H](OC(=O)NCc2ccc(Cl)c(Cl)c2)CC[C@@]23CCCN2C(=O)CCC[C@@H]13,-1,
COc1cccc(C(=O)NCCC2=CCCCC2)c1OC,1,
Cc1c(-c2ccccc2Cl)nc2ccccc2c1C(=O)O,0,
CC(C)(c1ccccc1)c1ccc(OCCn2cnc3ccccc3c2=O)cc1,0,
CCN(CC)C(=O)O[C@H]1CC[C@@]23CCCN2C(=O)CCC[C@H]3[C@H]1C,1,
COC(=O)[C@H](CC1(c2cn(S(=O)(=O)CC[Si](C)(C)C)c3ccccc23)C(=O)Nc2ccccc21)NC(=O)OC(C)(C)C (stereo partly drawn),-1,
CCc1nnc(NC(=O)c2c(C)nn(-c3ccccc3)c2Cl)s1,22*,
O=C(O)CSCC(=O)N1CCCCC1,-1,
CC(C)C(NC(=O)[C@H](Cc1ccccc1)NC(=O)OCc1ccccc1)P(=O)(O)OC(Cc1ccccc1)C(=O)O (stereo partly drawn),1,
Cn1c(CSc2nc3ccccc3s2)n[nH]c1=S,-2,
Cc1nc(SCC(=O)N(C)c2ccccc2)[nH]c(=O)c1C,0,
CCOC(=O)c1c(C)[nH]c(C)c1C(=O)COC(=O)c1ccc(O)cc1,-1,
C=C1CCC2C(C)(C)CCC[C@]2(C)[C@H]1CC1=C(O)C(=O)C(CO)=CC1=O (stereo partly drawn),-1,
SMILES,TTR transcr act,others
COc1ccc(NC(=O)Nc2nnc(N3CCCCC3C)s2)cc1OC (stereo not drawn),-1,
FC(F)(F)c1ccc(Cn2ccc3ccc(-c4ccc5ccn(Cc6ccc(C(F)(F)F)cc6)c5c4)cc32)cc1,0,
COC(=O)[C@]12C[C@H](CC(=O)N3CCN(C(=O)C4CC4)CC3)C(=O)N(Cc3cccc4ccccc34)C1=C[C@H](C1CCCC1)O[C@@H]2C,-2,
CCOC(=O)[C@]12CCCC=C1N(CCCOC)C(=O)[C@@H]2CC(=O)NCCCCc1ccccc1,-1,
CCOP(=O)(OCC)c1ccc2c(c1)C(=O)c1ccccc1-2,-1,
COc1ccc(CCNC(=O)c2ccc([N+](=O)[O-])cc2Cl)cc1OC,26*,TTR inh HuH7=-24;TTR up confirm=1
Cc1ccc(-n2nc3ccc(NC(=O)c4ccc5c(c4)OCO5)cc3n2)cc1,1,
COC(=O)[C@]12C[C@H](CC(=O)N3CCCC3)C(=O)N(Cc3ccc(Cl)cc3Cl)C1=C[C@H](C(C)C)O[C@@H]2C1CC1,-1,
O=S1(=O)CCOC[C@H](c2ccccc2)N1Cc1cccc(F)c1,13*,TTR inh HuH7=0;TTR up confirm=0
CCCOc1cccc(C2/C(=C(/O)c3ccc(OC)cc3)C(=O)C(=O)N2CCN(C)C)c1 (stereo not drawn),4,
COCc1nc2sc3c(c2c(=O)[nH]1)CCCC3,2,
S=c1[nH]nc(-c2cc(-c3ccccc3)n[nH]2)n1/N=C/C=C/c1ccccc1,4,
COC(=O)[C@]12CCCCC=C1N(Cc1ccc(OC)cc1)C(=O)[C@@H]2CC(=O)NCc1ccccc1,-1,
C[C@H]1[C@@H](NC(=O)/C=C/c2ccccc2)CC[C@@]23CCCN2C(=O)CCC[C@@H]13,0,
O=C(O)CSC(=S)N1CCCC1,10*,TTR inh HuH7=-5;TTR up confirm=0
COc1cccc(NC(=S)N(Cc2cccc(Br)c2)CC2CCC(C(=O)O)CC2)c1 (stereo not drawn),1,
C[C@H]1CN=C(N(C)C)N1CCc1ccccc1,10*,TTR inh HuH7=1;TTR up confirm=2
COc1ccc(-c2nnc(SCc3nc4ccccc4s3)n2C(C)C)cc1,-1,
Cc1cc(C)c(C)c(OCC(=O)O/N=C(\N)c2ccccn2)c1,10*,TTR inh HuH7=-21;TTR up confirm=0
CC(c1ccccc1C(O)(c1ccccc1)c1ccccc1)N(C)C (stereo not drawn),2,
O=C(/C=C\N1CCOCC1)c1ccc(Br)cc1,12*,TTR inh HuH7=-7;TTR up confirm=1
CCCC1CCC2(CCCN2CCOC(=O)Nc2ccccc2C)CC1 (stereo not drawn),-2,
O=C(C1CCC1)n1ccc2ccc(-c3ccc4ccn(Cc5ccccc5)c4c3)cc21,-1,
C[C@H]1C2CC(OC(=O)Nc3ccc4c(c3)OCO4)C(C2)[C@H]2CCCCN21 (stereo partly drawn),0,
CC(C)(C)c1ccc(-c2noc(CCC(=O)NC3CC3)n2)cc1,6,
SMILES,TTR transcr act,others
CC(C)(C)c1ccc(C(=O)Nc2cc(Cl)ccc2C(=O)O)cc1,-2,
O=C1CCC2(CCC(c3ccccc3)CC2)N1CC[C@@H](O)c1ccccc1 (stereo partly drawn),-1,
CCCCNc1nc2sc3c(c2c(=O)n1-c1cccc(Cl)c1)CCN(C)C3,102*,TTR inh HuH7=-9;TTR up confirm=1
COc1ccc(-c2cc3c(c4c2ccn4C)C2CCC3C2)cc1 (stereo not drawn),-1,
C#CCOCCOCCOCCNc1nc(N2CCOCC2)nc(N2CCN(C(=O)[C@H](CCCCN)n3cc([C@@H](N)CO)nn3)CC2)n1,2,
COc1ccc(OC)c(NC(=O)C(=O)NNC(=O)COc2ccc(Br)cc2C)c1,43*,TTR inh HuH7=-9;TTR up confirm=0
COC(=O)[C@]12C[C@H](CC(=O)NCc3ccc(OC)c(OC)c3)C(=O)N(Cc3ccc4c(c3)OCO4)C1=C[C@H](C(C)C)O[C@@H]2C1CC1,0,
NCCNc1ccc2nnnn2n1,19*,TTR inh HuH7=-8;TTR up confirm=3
Cc1ccc(C(=O)N2CCCC(CCC(=O)N3CCN(c4ccccn4)CC3)C2)s1 (stereo not drawn),4,
Cc1ccc(Cc2c(-c3ccccc3)nc3ccc(Br)cn23)cc1,1,
C[C@H]1[C@@H](OC(=O)N2CCN(c3ccccc3)CC2)CC[C@@]23CCCN2C(=O)CCC[C@@H]13,-1,
